Screens (PubChem)
In the library only some 3.5% were active in any assay of this set; here they are far more common.
Rv3671c protease: Rv3671c serine protease inhibitors, primary screen, biochemical, fluorescence polarization, M. tuberculosis H37Rv. inhibition, % at 5.96 µM. actives 0.048% (n = 320,000); in the data active = inhibition above about 38%;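 note: extracellular domain of Rv3671c used as enzyme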
GDH-TPI counter-1: GDH-TPI coupling enzyme inhibitors, primary screen, artefact control for M. tuberculosis FBA inhibitor project, biochemical, absorbance, full deck; actives 1.2% (n = 360,000); GDH-TPI coupled enzyme counterscreen, NADH absorbance; inhibition, % at 4.8 µM; AID 588335, 2011; in the data active = inhibition above about 30%
Mtb bLac sens: beta-lactam sensitization of Mtb H37Rv, H37Rv; AID 434955, 2010; M. tuberculosis H37Rv growth with meropenem, percent inhibition; inhibition, % at 25 µM; actives 0.27% (n = 330,000); call rule not given here;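 note: growth measured after seven days incubation then overnight dye step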
FBA Mtb inh: Mtb FBA enzyme inhibitors, primary screen, biochemical, fluorescence, strain H37Rv; Fructose-bisphosphate aldolase (Mycobacterium tuberculosis (strain ATCC 25618 / H37Rv)), …; AID 588726, 2011; inhibition, % at 1 µM; purified M. tuberculosis FBA, fluorescence read-out; actives 2.3% (n = 360,000)
UGM FP inh: M. tuberculosis UGM enzyme inhibitors, primary screen, biochemical, fluorescence polarization, single point | UDP-galactopyranose mutase (Mycobacterium tuberculosis (strain ATCC 25618 / H37Rv)), … | purified UGM, fluorescence polarization probe displacement | inhibition, % at 10 µM | actives 0.06% (n = 320,000) | AID 504406, 2011; in the data active = inhibition above about 10%, passing the limit was not always enough
Target sequence (P9WIQ1 whole entry, looked up): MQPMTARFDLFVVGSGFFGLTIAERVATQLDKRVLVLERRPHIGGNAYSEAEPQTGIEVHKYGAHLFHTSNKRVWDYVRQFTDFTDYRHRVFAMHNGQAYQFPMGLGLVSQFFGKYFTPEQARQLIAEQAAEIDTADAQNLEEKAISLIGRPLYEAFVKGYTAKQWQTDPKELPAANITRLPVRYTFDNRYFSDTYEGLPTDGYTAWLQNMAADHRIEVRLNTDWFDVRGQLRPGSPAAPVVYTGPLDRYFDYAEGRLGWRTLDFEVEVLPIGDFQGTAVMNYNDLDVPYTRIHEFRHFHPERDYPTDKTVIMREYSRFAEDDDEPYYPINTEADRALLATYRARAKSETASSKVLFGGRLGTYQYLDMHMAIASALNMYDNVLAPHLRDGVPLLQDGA
Mtb FBA inh conf: M. tuberculosis aldolase blockers, biochemical, fluorescence, strain H37Rv, confirmation; shares compounds with FBA Mtb inh; purified M. tuberculosis FBA, fluorescence read-out; inhibition, % at 1 µM; actives 78% (n = 5,600)
GDH-TPI counter-2: GDH-TPI coupling enzyme inhibitors, artefact control for M. tuberculosis FBA inhibitor project, biochemical, fluorescence, high throughput. inhibition, % at 1 µM. GDH-TPI coupled enzyme counterscreen. actives 81% (n = 5,600). shares compounds with FBA Mtb inh; in the data active = inhibition above about 10%
Each line names hits and unclear results; the compound was inactive in the other large screens (follow-up assays come after a bar, where shown). Cut-off read from the data, not from the text of the source, unless noted: active = inhibition above about 27%; inactive = the rest.

CC(=O)Oc1ccc(-c2nc3ccccc3c(=O)o2)cc1	none
O=C(CCl)c1cc2c3c(c1)CC(=O)N3CCC2	none
Cc1ccc2nc(-c3ccc(O)cc3)oc2c1	FBA Mtb inh 65.9 | Mtb FBA inh conf 67.8 | GDH-TPI counter-2 45.8
CCCn1c(CCC(=O)O)ccc1-c1ccccc1	none
c1cncc(-c2nnc(-c3cccs3)o2)c1	FBA Mtb inh 51.1 | Mtb FBA inh conf 70.2 | GDH-TPI counter-2 47.1
Cc1cc(NC(=O)CCCn2ccc([N+](=O)[O-])n2)n(Cc2ccc(F)cc2)n1	none
COc1ccc(OC)c(NC(=O)c2cnc3n(c2=O)CCS3)c1	none
Nn1c(SCc2ccc(F)cc2)nnc1-c1ccccn1	none
CCCCN(CC)CCCNC(=O)c1cc2cc3ccc(C)cc3nc2o1	GDH-TPI counter-1 35, FBA Mtb inh 95 | Mtb FBA inh conf 78 | GDH-TPI counter-2 70
CCc1cc(C(=O)COc2ccc(F)cc2)c(O)cc1O	none
CCOC(=O)COc1nc(-c2ccccc2)cc(-c2ccco2)c1C#N	FBA Mtb inh 58 | Mtb FBA inh conf 138 | GDH-TPI counter-2 127
CCCCCCSc1cccc(-c2nc3cc(C)ccn3c2NCc2ccccc2)c1	FBA Mtb inh 27.8 | Mtb FBA inh conf 121.6 | GDH-TPI counter-2 104.4
COCCNc1oc(-c2ccc(F)cc2)nc1C#N	FBA Mtb inh 107 | Mtb FBA inh conf inactive | GDH-TPI counter-2 inactive
O=S(=O)(NNc1cccc(Cl)n1)c1ccc(Cl)cc1	none (no result: Rv3671c protease, Mtb bLac sens, UGM FP inh)
CC(C)N(C(=S)Nc1cccc(C(F)(F)F)c1)C(C)c1ccccn1 (stereo not given)	none
CCOc1ccc(NC(=O)C(=O)NCCCn2ccnc2)cc1	FBA Mtb inh 43.6 | Mtb FBA inh conf 196.7 | GDH-TPI counter-2 164.5
CCN(CC)CCN1C(=O)c2ccccc2NC1c1cc(OC)c(OC)c(OC)c1 (stereo not given)	FBA Mtb inh 107 | Mtb FBA inh conf active | GDH-TPI counter-2 active
O=c1c2c(nc3c(-c4cccc(Br)c4)c[nH]n13)CCCC2	none
CCOC(=O)N1CCC(NC(=O)c2ccc3c(c2)N(Cc2ccccc2)CCS3)CC1	FBA Mtb inh 28 | Mtb FBA inh conf 65 | GDH-TPI counter-2 62
COc1ccc(-c2cc3c(=O)n(CC(=O)NCc4cccnc4)nc(C)n3n2)cc1	FBA Mtb inh 28.4 | Mtb FBA inh conf inactive | GDH-TPI counter-2 10.8
C=CCn1c(SCC(=O)Nc2nncs2)nnc1-c1ccco1	FBA Mtb inh 75 | Mtb FBA inh conf active | GDH-TPI counter-2 active
CCOC(=O)Cn1c(=O)cc(C)c2ccccc21	none
C(=N\Nc1ncnc2sc3c(c12)CCC3)/c1ccncc1	Mtb bLac sens inconclusive
CSc1nc(SCC(=O)NC(c2ccccc2)c2ccccc2)c2c3c(sc2n1)CN(C)CC3	none
CCCCn1c(NS(=O)(=O)c2ccc(C)cc2)c(C(=O)OCC)c2nc3ccccc3nc21	none
COc1ccc(-c2ccc3ccccc3n2)cc1	FBA Mtb inh 83 | Mtb FBA inh conf 180 | GDH-TPI counter-2 139
CC(C)OCCOc1ccc2oc(-c3ccco3)cc(=O)c2c1	FBA Mtb inh 77 | Mtb FBA inh conf inactive | GDH-TPI counter-2 inactive
Cc1ccc(N2C(=O)N3[C@H](c4ccc(F)cc4)[C@@H]4C(=O)N(C5CCCCC5)C(=O)[C@@H]4[C@]3(Cc3ccccc3)C2=O)cc1	none
COc1ccc(OCC(=O)Nc2c(C)ccc3nsnc23)cc1	none
CCc1cc(=O)oc2cc(C)cc(OC(C)C(=O)NCCCN3CCCC3=O)c12 (stereo not given)	FBA Mtb inh 87 | Mtb FBA inh conf inactive | GDH-TPI counter-2 inactive
COc1ccc(C(CNC(=O)CCNS(=O)(=O)c2ccc(C)cc2)N2CCOCC2)cc1 (stereo not given)	none
CN(Cc1ccccc1)c1oc(-c2ccco2)nc1C#N	FBA Mtb inh 67 | Mtb FBA inh conf 41 | GDH-TPI counter-2 37
COc1cccc(/C=C(/C#N)c2nc3ccccc3[nH]2)c1OC(C)C(=O)O (stereo not given)	none
CCOC(=O)c1ccc(-n2c(CCC(=O)O)ccc2-c2ccc(F)cc2)cc1	none
CCCc1cc(=O)oc2cc(C)cc(OCC(=O)NCCCN3CCCC3=O)c12	FBA Mtb inh 66 | Mtb FBA inh conf active | GDH-TPI counter-2 active
COCCCn1c(CCC(=O)O)ccc1-c1cccs1	FBA Mtb inh 33.9 | Mtb FBA inh conf 34.0 | GDH-TPI counter-2 26.1
CCCCNc1nc2ccccc2nc1Cl	none
CCC(C(=O)Nc1ccc2c(c1)OCCO2)n1nnc2ccccc2c1=O (stereo not given)	none
COC(=O)/C=C1\SC(N)=NC1=O	none
Cc1ccccc1-c1nnc(-c2cccs2)o1	FBA Mtb inh 29.4 | Mtb FBA inh conf 165.1 | GDH-TPI counter-2 128.3
CN(Cc1ccccn1)C(=O)CC1C(=O)NCCN1Cc1cccc(Oc2ccccc2)c1 (stereo not given)	FBA Mtb inh 31.8 | Mtb FBA inh conf 164.8 | GDH-TPI counter-2 122.3
N#Cc1c(OCC(=O)c2ccccc2)nc2c(c1-c1ccco1)CCc1ccccc1-2	none
COc1cccc(C(O)c2ncc(-c3ccccc3OC)[nH]2)c1 (stereo not given)	none (no result: Rv3671c protease, Mtb bLac sens, UGM FP inh)
Cc1c(C)c2ccc(O[C@@H]3O[C@H](CO)[C@H](O)[C@H](O)[C@H]3O)cc2oc1=O	FBA Mtb inh 38.0 (no result: Rv3671c protease) | Mtb FBA inh conf 52.8 | GDH-TPI counter-2 42.5
Cc1nn(-c2ccccn2)c(N)c1N=O	none
O=C(CCN1C(=O)NC2(CCCC2)C1=O)Nc1ccc(-c2nc3ccccc3s2)cc1	FBA Mtb inh 40.0 (no result: UGM FP inh) | Mtb FBA inh conf 173.9 | GDH-TPI counter-2 119.2
Cc1ccc(C2CC(c3cccs3)n3nc(N)nc3N2)cc1 (stereo not given)	FBA Mtb inh 60 | Mtb FBA inh conf inactive | GDH-TPI counter-2 inactive
CC1CCCCN1C(=O)CN1C(=O)CSc2ccc(S(=O)(=O)N3CCOCC3)cc21 (stereo not given)	none
CCCc1cc(NCc2ccccn2)n2c(nc3ccccc32)c1C#N	FBA Mtb inh 49.9 | Mtb FBA inh conf 86.1 | GDH-TPI counter-2 68.0
CC(C)Oc1ccc(C(=O)Nc2ccc(Cl)c(S(=O)(=O)Nc3ccc(Cl)cc3)c2)cc1	none (no result: UGM FP inh)
Cc1cccc(/C=N/NC(=O)Cc2cccs2)c1	none
COc1ccc(-c2c(C)nc3c(-c4ccccn4)cnn3c2N)cc1	FBA Mtb inh 27 (no result: Rv3671c protease) | Mtb FBA inh conf 68 | GDH-TPI counter-2 67
